Laboratory results published in PubChem BioAssay AID2316 (Broad Institute, 2010).
Hit rate of the full screen: of about 29,000 compounds, fewer than 10 were called active. A selection follows. A number with no mark means an inactive call. No rule for the calls is given here.

Assay: reversal of PD-1 mediated T-cell inhibition, primary screen, luminescence, primary human CD4 T cells, PD-L1 beads (AID 2316);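 also: 0% = median vehicle wells and 100% = positive control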
Details: CellTiter-Glo 96 h, active compounds read high

Compound	activation
O=c1c2ccccc2nc(SCc2ccc(F)cc2)n1-c1ccccc1	-10.1%
COC(=O)c1ccc(C(=O)OC)c(NC(=O)COc2ccc(C)cc2)c1	-5.39%
O=C(Nc1ccc(C23CC4CC(CC(C4)C2)C3)cc1)c1cccs1	0.396%
C/C=C1\C2C=C(C)CC1(N)c1ccc(=O)[nH]c1C2 (stereo unspecified)	0.91%
COc1cccc2cc(C(=O)Nc3sc4c(c3C(N)=O)CCCCC4)c(=O)oc12	3.77%
COc1ccc(S(=O)(=O)Nc2ccc3c(c2)C(=O)N([C@H](C)CO)C[C@@H](C)[C@H](CN(C)S(=O)(=O)c2ccc(C)cc2)O3)cc1	0.261%
COc1ccc(Oc2ccc(NC(=O)CCC(=O)O)cc2)cc1	0.302%
C[C@@H]1CN([C@H](C)CO)C(=O)Cc2cc(NC(=O)Cc3ccccc3)ccc2O[C@@H]1CN(C)Cc1ccccc1	1.25%
O=C(CN1CCOCC1)Nc1sc2c(c1C(=O)Nc1ccc(Br)cc1)CCC2	-2.1%
C[C@@H]1CN([C@@H](C)CO)C(=O)c2cc(NS(=O)(=O)c3ccc(Cl)cc3)ccc2O[C@H]1CN(C)S(=O)(=O)c1cn(C)cn1	-1.79%
COc1cc(C=Nc2ccc(Cl)cc2)ccc1OC(=O)/C=C/c1cccs1	-0.177%
CCO/C([O-])=N\c1c[n+](N2CCOCC2)no1	0.71%
C[C@@H]1CN([C@H](C)CO)C(=O)c2cc(NC(=O)Cc3ccccc3)ccc2O[C@@H]1CN(C)CC1CCCCC1	-0.76%
C[C@@H]1CCCCO[C@@H](CN(C)C(=O)NC2CCCCC2)[C@@H](C)CN([C@H](C)CO)C(=O)c2cc(NC(=O)CCCCCC(=O)Nc3ccccc3N)ccc2O1	0.709%
Cc1ccc(-n2c(C)nc3sc4c(c3c2=O)CCC4)cc1	-4.12%
CC(=O)c1cccc(NC(=O)CN(c2ccc(F)c(Cl)c2)S(C)(=O)=O)c1	2.89%
C[C@@H]1CN([C@H](C)CO)C(=O)Cc2cc(NC(=O)C3CCCCC3)ccc2O[C@@H]1CN(C)Cc1ccc(C(F)(F)F)cc1	-3.12%
CC1=Nn2c(Cn3nnc4ccccc43)nnc2SC1	0.665%
CC(=O)c1cccc(NC(=O)CN(C2CCCCC2)S(=O)(=O)c2ccccc2)c1	-2.41%
CC(C)NC(=O)Nc1ccc2c(c1)C(=O)N([C@@H](C)CO)C[C@H](C)[C@@H](CN(C)C)O2	0.0718%
CCCOC(=O)C1=C(C)N(CC)C(=O)NC1c1ccccc1Cl (stereo unspecified)	-0.396%
